Results from PubChem BioAssay (NCATS).
Several values for one entry are separate records, joined by “and”; a condition that tells them apart may be missing. Equal entries are not always repeated. Records with an inconclusive call do not appear. Activity calls are given as the source filed them. Unless noted, calls come from the whole dose curve; as a rule, active = well fitted curve in the direction sought with a large enough effect in the repeat runs; inconclusive = weak or mixed curves; inactive = no such curve, though single readings can be large; an effect the other way counts as inactive or inconclusive.

tested on: not listed separately; assay: Primary qHTS for small molecule stabilizers of the endoplasmic reticulum resident proteome: Secreted ER Calcium Modulated Protein (SERCaMP) assay (AID 1508630; active = well fitted curve in the direction sought with a large enough effect; an effect the other way counts as inactive or inconclusive; note: % is set by controls: 0 for no effect and ±100 for the full control effect); conditions: SH-SY5Y GLuc-SERCaMP (Gaussia luciferase released on ER calcium loss) secretion, thapsigargin, luminescence; series mostly up to 38.4 µM; activity change, negative = inhibition: at the top concentration
Outline: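 GLuc-SERCaMP-expressing SH-SY5Y cells, pretreated 16 h with compound, are challenged with thapsigargin to empty ER calcium stores; after 4 h, coelenterazine is added directly to the medium and luminescence is imaged.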

Row | SMILES | activity change, negative = inhibition | Potency
1 | Cc1cc2c(s1)Nc1ccccc1N=C2N1CCN(C)CC1 | 56% (inactive) | 
2 | Cc1cccc(CN2CCN(C(c3ccccc3)c3ccc(Cl)cc3)CC2)c1 (stereo unspecified) | 0% (inactive) | 
3 | Oc1ccc(-c2nc(-c3ccc(F)cc3)c(-c3ccncc3)[nH]2)cc1 | -13.5% (inactive) | 
4 | Cc1nc(-c2ccc(OCC(C)C)c(C#N)c2)sc1C(=O)O | 67.9% (inactive) | 
5 | NC(=NCc1ccccc1)NC(=O)c1nc(Cl)c(N)nc1N |  | inactive
6 | CN(C)CCCC1(c2ccc(F)cc2)OCc2cc(C#N)ccc21 (stereo unspecified) | 89% (inactive) | 
7 | CN(C)[C@@H](CCOc1cccc2ccccc12)c1ccccc1 | -23.2% (inactive) | 
8 | C=C(c1ccc(C(=O)O)cc1)c1cc2c(cc1C)C(C)(C)CCC2(C)C |  | inactive
9 | Cc1ccc(NC(=O)c2ccc(CN3CCN(C)CC3)cc2)cc1Nc1nccc(-c2cccnc2)n1 |  | inactive
10 | Cc1cc(C2CCCCC2)n(O)c(=O)c1 |  | inactive
11 | Nc1ccn([C@@H]2O[C@H](CO)[C@@H](O)C2O)c(=O)n1 (stereo partly specified) |  | inactive
12 | CN(C)C(=O)[C@H](O)[C@H](Cc1ccccc1)NC(=O)c1cc2cc(Cl)ccc2[nH]1 | 56.3% (inactive) | 
13 | CCC1=C(C)CN(C(=O)NCCc2ccc(S(=O)(=O)NC(=O)NC3CCC(C)CC3)cc2)C1=O (stereo unspecified) |  | inactive
14 | CC1=C(C)C(=O)C(C(CCCCCC(=O)O)c2ccccc2)=C(C)C1=O (stereo unspecified) |  | inactive
15 | CCCS(=O)c1ccc2nc(NC(=O)OC)[nH]c2c1 (stereo unspecified) |  | inactive
16 | Nc1cccc2c1CN(C1CCC(=O)NC1=O)C2=O (stereo unspecified) | -0.284% (inactive) | 
17 | Nc1nc(OCc2ccccc2)c2[nH]cnc2n1 | -4.24% (inactive) | 
18 | C[C@@H](c1ncncc1F)[C@](O)(Cn1cncn1)c1ccc(F)cc1F | 68.4% (inactive) | 
19 | Nc1ccc(S(N)(=O)=O)cc1 | 89.1% (inactive) | 
20 | CC1(C)CCC(C)(C)c2cc(NC(=O)c3ccc(C(=O)O)cc3)ccc21 | -1.97% (inactive) | 

tested on: not listed separately; assay: A High-Content qHTS Against Drug Library for the Identification of Small Molecules that Inhibit DYT1 Early Onset Primary Dystonia-Associated Cell Pathology (AID 1645839; calls by dose curve); conditions: HEK293 Flp-In EGFP-delE TorsinA, punctate imaging, 48 h; series mostly up to 46.1 µM; % pathology change, negative = correction: at the top concentration
Outline: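 In this high-content image screen, delE TorsinA mislocalization in inducible Flp-In 293 cells is scored as %pathology, with cell count serving as the counterscreen. Compound exposure lasts 48 h under tetracycline induction in reduced-serum medium.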

Row | SMILES | % pathology change, negative = correction
21 | NS(=O)(=O)c1cc(C(=O)O)c(NCc2ccco2)cc1Cl | 14.1% (inactive)
22 | Nc1cccc2c1CN(C1CCC(=O)NC1=O)C2=O (stereo unspecified) | 6.9% (inactive)
23 | Nc1ccc(S(N)(=O)=O)cc1 | 4.25% (inactive)

target: Cytochrome P450 2D6 (Homo sapiens) (UniProt P10635); assay: Cytochrome P450 family 2 subfamily D member 6 (CYP2D6) small molecule antagonists: luciferase biochemical (cell-free) qHTS assay (AID 1645840); conditions: P450-Glo CYP2D6 enzyme, luciferin luminescence, 1 h; series mostly up to 57.4 µM; activity change, negative = inhibition: at the top concentration; note: nearly all actives have a fitted effect of over 55% in size; note: potency is the fitted concentration of half-maximal effect; for activity change, negative = inhibition: % is set by controls: 0 for no effect and ±100 for the full control effect
Outline: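 P450-Glo luminescent screen: recombinant CYP2D6 enzyme–proluciferin substrate mix preincubated with compound 10 min at room temperature, then NADPH regeneration added for 1 h at room temperature. Detection reagent added for 20 min; luciferin light read as relative luminescence units.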

Chain of Cytochrome P450 2D6 (Homo sapiens) (P10635 whole entry, looked up): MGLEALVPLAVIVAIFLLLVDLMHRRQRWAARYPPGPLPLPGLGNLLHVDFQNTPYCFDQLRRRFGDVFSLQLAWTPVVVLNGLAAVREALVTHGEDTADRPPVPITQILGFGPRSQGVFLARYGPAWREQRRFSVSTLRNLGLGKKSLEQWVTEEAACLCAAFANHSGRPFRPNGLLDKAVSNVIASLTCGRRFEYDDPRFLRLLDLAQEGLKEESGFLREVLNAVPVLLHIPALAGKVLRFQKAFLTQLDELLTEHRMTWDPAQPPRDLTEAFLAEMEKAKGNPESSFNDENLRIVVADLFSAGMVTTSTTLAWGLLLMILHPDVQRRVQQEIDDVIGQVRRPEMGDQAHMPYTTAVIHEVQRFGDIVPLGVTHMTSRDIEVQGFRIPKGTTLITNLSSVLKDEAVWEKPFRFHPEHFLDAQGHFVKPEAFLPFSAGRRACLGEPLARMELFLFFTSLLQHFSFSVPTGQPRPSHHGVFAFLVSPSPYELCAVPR

Row | SMILES | activity change, negative = inhibition | Potency
24 | COc1ccc(C2(C#N)CCC(C(=O)O)CC2)cc1OC1CCCC1 (stereo unspecified) | -18.3% (inactive) | 
25 | O=C(NOCC1CC1)c1ccc(F)c(F)c1Nc1ccc(I)cc1Cl | -28.1% (inactive) | 
26 | CC1Cc2ccccc2N1NC(=O)c1ccc(Cl)c(S(N)(=O)=O)c1 (stereo unspecified) | -3.54% (inactive) | 
27 | COC1=C(OC)C(=O)C(CCCCCCCCCCO)=C(C)C1=O |  | 3.89 µM (active)
28 | Nc1nc(Cl)nc2c1ncn2[C@H]1C[C@H](O)[C@@H](CO)O1 | 10.5% (inactive) | 
29 | CC(=O)NC[C@H]1CN(c2ccc(N3CCOCC3)c(F)c2)C(=O)O1 | 18% (inactive) | 
30 | CCCCN(CCCC)CCC(O)c1cc2c(Cl)cc(Cl)cc2c2cc(C(F)(F)F)ccc12 (stereo unspecified) |  | 0.55 µM (active)
31 | O=c1oc2cc(O)ccc2s1 | 3.87% (inactive) | 
32 | O=c1ccc2ccc(O)c(O)c2o1 | -0.0541% (inactive) | 
33 | COc1cc(C(C)=O)ccc1OCCCN1CCC(c2noc3cc(F)ccc23)CC1 |  | 5.49 µM (active)
34 | CCCCCCCCOc1ccccc1C(=O)Nc1ccc(C(=O)OCC[N+](C)(CC)CC)cc1 |  | 17.4 µM (active)
35 | Cc1ccc(C(=O)c2cc(O)c(O)c([N+](=O)[O-])c2)cc1 | -2.5% (inactive) | 
36 | CCOc1cc(CC(=O)N[C@@H](CC(C)C)c2ccccc2N2CCCCC2)ccc1C(=O)O | 4.71% (inactive) | 
37 | Cc1nc(Nc2ncc(C(=O)Nc3c(C)cccc3Cl)s2)cc(N2CCN(CCO)CC2)n1 | 3.82% (inactive) | 
38 | O=c1c(O)c(-c2ccc(O)cc2O)oc2cc(O)cc(O)c12 | -16.7% (inactive) | 
39 | Cc1cc(=O)c2c(O)c3c(O)cc(=O)c4c3c3c(cc(O)c1c23)C(C)(C)C=4O | 5.75% [at 23.9 µM] (inactive) | 
40 | CCN(CC)CCOc1ccc(Cc2ccccc2)cc1 |  | 6.17 µM (active)
41 | Cc1cc2c(s1)Nc1ccccc1N=C2N1CCN(C)CC1 |  | inactive
42 | Cc1cccc(CN2CCN(C(c3ccccc3)c3ccc(Cl)cc3)CC2)c1 (stereo unspecified) |  | 2.45 µM (active)
43 | Cc1nc(-c2ccc(OCC(C)C)c(C#N)c2)sc1C(=O)O | 9.8% (inactive) | 
44 | NC(=NCc1ccccc1)NC(=O)c1nc(Cl)c(N)nc1N |  | 5.35 µM (active)
45 | CN(C)[C@@H](CCOc1cccc2ccccc12)c1ccccc1 |  | 347 nM (active) and 849 nM (active)
46 | C=C(c1ccc(C(=O)O)cc1)c1cc2c(cc1C)C(C)(C)CCC2(C)C | 15.7% (inactive) | 
47 | Cc1ccc(NC(=O)c2ccc(CN3CCN(C)CC3)cc2)cc1Nc1nccc(-c2cccnc2)n1 |  | inactive
48 | Cc1cc(C2CCCCC2)n(O)c(=O)c1 | 21% (inactive) | 
49 | Nc1ccn([C@@H]2O[C@H](CO)[C@@H](O)C2O)c(=O)n1 (stereo partly specified) | 17.9% (inactive) | 
50 | CCC1=C(C)CN(C(=O)NCCc2ccc(S(=O)(=O)NC(=O)NC3CCC(C)CC3)cc2)C1=O (stereo unspecified) |  | inactive
51 | CC1=C(C)C(=O)C(C(CCCCCC(=O)O)c2ccccc2)=C(C)C1=O (stereo unspecified) |  | 11 µM (active)
52 | C[C@@H](c1ncncc1F)[C@](O)(Cn1cncn1)c1ccc(F)cc1F | -15.9% (inactive) | 
53 | CC1(C)CCC(C)(C)c2cc(NC(=O)c3ccc(C(=O)O)cc3)ccc21 | 1.85% (inactive) | 

target: Cytochrome P450 3A4 (Homo sapiens) (UniProt P08684); assay: Cytochrome P450 family 3 subfamily A member 4 (CYP3A4) small molecule antagonists: luciferase qHTS assay (AID 1645841); conditions: P450-Glo CYP3A4 enzyme assay, luciferin luminescence; series mostly up to 57.4 µM; activity change, negative = inhibition: at the top concentration; note: nearly all actives have a fitted effect of over 45% in size
Outline: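 Luminescent CYP3A4 activity readout: compounds plus enzyme-substrate mix 10 min at room temperature, reaction started with NADPH regenerating system for 1 h, stopped with detection reagent, read after 20 min. Ketoconazole served as control.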

Chain of Cytochrome P450 3A4 (Homo sapiens) (P08684 whole entry, looked up): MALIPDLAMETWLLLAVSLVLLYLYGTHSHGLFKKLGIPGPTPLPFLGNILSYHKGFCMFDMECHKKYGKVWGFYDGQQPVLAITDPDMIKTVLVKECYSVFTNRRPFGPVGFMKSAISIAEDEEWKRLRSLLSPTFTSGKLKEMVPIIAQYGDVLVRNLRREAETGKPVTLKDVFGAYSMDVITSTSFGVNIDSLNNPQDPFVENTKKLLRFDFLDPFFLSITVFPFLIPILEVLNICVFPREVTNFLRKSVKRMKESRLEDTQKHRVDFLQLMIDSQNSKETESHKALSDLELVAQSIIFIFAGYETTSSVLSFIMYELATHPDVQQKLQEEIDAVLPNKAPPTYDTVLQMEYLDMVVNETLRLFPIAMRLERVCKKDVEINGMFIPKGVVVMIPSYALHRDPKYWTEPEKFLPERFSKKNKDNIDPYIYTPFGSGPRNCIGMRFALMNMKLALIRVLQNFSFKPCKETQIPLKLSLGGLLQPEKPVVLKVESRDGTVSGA

Row | SMILES | activity change, negative = inhibition
54 | CC(=O)NC[C@H]1CN(c2ccc(N3CCOCC3)c(F)c2)C(=O)O1 | -0.848% (inactive)
55 | Cc1cc(=O)c2c(O)c3c(O)cc(=O)c4c3c3c(cc(O)c1c23)C(C)(C)C=4O | -6.53% [at 23.9 µM] (inactive)
56 | CCCS(=O)c1ccc2nc(NC(=O)OC)[nH]c2c1 (stereo unspecified) | 32.9% (inactive)
